PubChem BioAssay AID602449 (Sanford-Burnham Center for Chemical Genomics, 2012)
Screen size: about 360,000 compounds; about 5,000 (1.4%) were called active.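 The calls were made as follows: active = inhibition of 50% or more, scaled per plate between neutral and stimulator controls; inactive = the rest.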 What follows is part of a selection rich in actives, with near analogues and random picks from the rest.

Experiment: mitochondrial permeability transition pore inhibitors, primary screen, biochemical, isolated mouse mitochondria, absorbance (AID 602449);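 also: 0% = DMSO wells given calcium and 100% = 1 mM EGTA wells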
Settings: Ca2+ swelling absorbance, 30 min, at 10 µM, active compounds read high

Compound | inhibition
COc1cc2c3c(c1)/C(=C1/SC(=S)NC1=O)C(=O)N3C(C)(C)C=C2C | 91.4% (active)
CCOC(=O)NC(C(F)(F)F)(C(F)(F)F)P(=O)(c1ccccc1)c1ccccc1 | -3.1% (inactive)
CCn1cc(CN2CCC(C(=O)Nc3cccc(-c4cccc(Cl)c4)c3)CC2)cn1 | -0.3% (inactive)
Cc1cc(OCCCC(=O)Nc2cc(S(=O)(=O)N3CCOCC3)ccc2N2CCOCC2)ccc1Cl | 0.2% (inactive)
CC(C)CC(=O)Nc1ccc(Cc2ccncc2)cc1 | 1.5% (inactive)
CCOC(=O)c1ccc(NC(=S)N2CCCC2)cc1 | -9.2% (inactive)
COc1cccc(/C=C(/CC(=O)Nc2ccc(N3CCOCC3)cc2)c2nc3ccccc3s2)c1 | -0.3% (inactive)
Cc1cc(=O)cc(C)n1-c1ccc(Cl)c(Cl)c1 | -0.1% (inactive)
COc1cc(C)ccc1OCC(=O)OCC(=O)c1ccc[nH]1 | 0.5% (inactive)
Cn1c(Cc2cccc3ccccc23)nnc1SCC(=O)N1CCN(c2cccc(Cl)c2)CC1 | -0.5% (inactive)
O=[N+]([O-])c1ccc(N/N=C/c2ccccc2)cc1 | 63.2% (active)
O=C1CS(=O)CN1c1ccc(Oc2ccccc2)cc1 (configuration not stated) | 1.6% (inactive)
COc1ccc(Cc2nnc(SCC(=O)Nc3ccc(C)c(C)c3)o2)cc1OC | 0% (inactive)
Cc1ccc(C(=O)NCC(=O)NCc2cc(=O)n(C)c(=O)n2C)cc1 | -1.3% (inactive)
C/C(=N\Nc1nc2ccccc2[nH]1)c1cccs1 | 1.1% (inactive)
COc1cc(OC)cc(C(=O)Nc2nnc(SCC(=O)NCC3CCCO3)s2)c1 (configuration not stated) | -0.7% (inactive)
Cc1ccc(NC(=O)c2sccc2C)cc1[N+](=O)[O-] | -8.8% (inactive)
CCCOc1ccc(C(=O)C(CCC(CNCC)C(=O)c2ccc(OCCC)cc2)CNCC)cc1 (configuration not stated) | 73.6% (active)
CC(=O)Nc1ccc(NS(=O)(=O)c2cc(C)sc2C)cc1 | 0.5% (inactive)
Cc1nccn1CCC1CCCCN1C(=O)CCc1nnc(-c2ccsc2)o1 (configuration not stated) | -1.2% (inactive)
CCOC(=O)Cn1c2c(c(-c3ccccc3OC)cc1=O)CCCC2 | -1.1% (inactive)
O=C(NC(Nc1nc2ccc([N+](=O)[O-])cc2s1)(C(F)(F)F)C(F)(F)F)c1ccccc1 | 93.7% (active)
O=C(Nc1ccccc1)c1ccccc1NC(=O)C(F)(F)F | 57.7% (active)

Compound | inhibition
Brc1ccccc1/C=N/Nc1nc2ccccc2o1 | 1.1% (inactive)
CN(C)S(=O)(=O)c1cccc(NC(=O)Cc2ccsc2)c1 | 0.2% (inactive)
Clc1ccccc1Nc1nc(NCc2cccs2)nc2ccsc12 | 3% (inactive)
O=C1N=C2SCCN2/C1=C\c1c(Cl)cccc1Cl | -0.2% (inactive)
CC(C)C[C@H](NC(=O)C1CC(=O)N(c2ccc3c(c2)OCCO3)C1)C(=O)NC1CCCC1 (some centres not stated) | -0.1% (inactive)
O=C(Nc1nc2ccc([N+](=O)[O-])cc2s1)c1ccc(S(=O)(=O)N2CCCc3ccccc32)cc1 | 78.1% (active)
O=C(CCN1C(=O)c2ccccc2C1=O)NNC(=O)c1ccc(Cl)cc1Cl | -0.8% (inactive)
Cc1cc2ncn(CCCCOc3ccccc3)c2cc1C | 77.9% (active)
CCC(C)(C)c1ccc(Oc2ccc(NC(=O)COC(=O)C3=COCCO3)cc2)cc1 | 79.2% (active)
COc1ccc(CCOC(=O)CNC(=O)c2ccc(Cl)cc2Cl)cc1 | 1.4% (inactive)
COc1ccc(NC(=O)CN(C)S(=O)(=O)c2ccccc2)cc1OC | -0.5% (inactive)
CC(Cc1cccs1)NC(=O)c1cccc(Cl)c1 (configuration not stated) | 4.2% (inactive)
O=C(NC1C2CC3CC(C2)CC1C3)c1ccc(N2CCNCC2)c([N+](=O)[O-])c1 (configuration not stated) | -2.4% (inactive)
CC[C@@H](C)[C@@H](C(=O)N1CCN(C(=O)OC(C)(C)C)CC1)n1cc(CCC(=O)O)nn1 | -0.6% (inactive)
O=[N+]([O-])c1cc(Cl)cc(/C=N/NC(=S)Nc2cc(S(=O)(=O)N3CCOCC3)ccc2Cl)c1O | 76.5% (active)
CCOc1ccc(OCC(=O)Nc2c3c(nn2C(C)(C)C)CS(=O)(=O)C3)cc1 | 1.2% (inactive)
CCCCOc1ccc(CSC(=N)N)cc1[N+](=O)[O-] | 112% (active)
Cc1cc(C)cc(NC(=O)COC(=O)c2cc(C)oc2C)c1 | 0.5% (inactive)
COc1ccc([N+](=O)[O-])cc1NCC(=O)c1ccc(C)cc1 | 0.6% (inactive)
CN1CCN(c2ncc3c(n2)CC(c2ccccc2F)CC3=O)CC1 (configuration not stated) | 1.4% (inactive)
CCc1cc2c(NC3CCCC3)ncnc2s1 | 87.6% (active)
COc1ccc(NS(=O)(=O)c2cc(NC(=O)CC(=O)c3ccc([N+](=O)[O-])cc3)ccc2C)cc1 | 73% (active)
N#Cc1c(-c2cccs2)nc(SCC(=O)c2ccc(Br)cc2)[nH]c1=O | 53.9% (active)

Compound | inhibition
CSc1nsc(SCC(=O)Nc2cc(C(=O)O)ccc2C)n1 | -0.5% (inactive)
Cc1cc(C)cc(OCC(=O)Nc2cc(NC(=O)COc3cc(C)cc(C)c3)cc(C(=O)O)c2)c1 | 1.6% (inactive)
COc1ccc(NC(=O)c2cc3nc(-c4ccccc4)cc(C)n3n2)cc1OC | 2.1% (inactive)
CCCC[C@@H]1CN=C(N)N1CCc1cc(C(F)(F)F)cc(C(F)(F)F)c1 | 88.5% (active)
COc1ccc(C(=O)COC(=O)c2c(C)noc2C)cc1Cl | -2.4% (inactive)
O=C(NCc1ccncc1)C1CCN(C(=O)c2cccc(Cl)c2)CC1 | 0.5% (inactive)
COc1cc(NC(=O)c2ccccc2NS(=O)(=O)c2ccc(Cl)s2)cc(OC)c1 | 67% (active)
COc1cc(CNCc2cccs2)cc(Br)c1OC | -0.5% (inactive)
CC(NS(=O)(=O)c1ccc(Cl)cc1)C(=O)Nc1ccc2c(c1)OCCO2 (configuration not stated) | -0.3% (inactive)
CN(Cc1ccc(F)cc1Cl)S(=O)(=O)c1cccs1 | -2.3% (inactive)
O=C(Nc1cccc(Cl)c1)c1cncn1-c1ccc(F)cc1 | -1.7% (inactive)
O=C(NNS(=O)(=O)c1ccc(F)cc1)c1ccc([N+](=O)[O-])cc1Cl | -0.9% (inactive)
OC[C@@H]1CN(Cc2ccc(-c3ccccc3)cc2)C[C@H](n2cnc3c(NC4CCCC4)ncnc32)O1 | 17.2% (inactive)
O=C(OCc1nc2ccccc2[nH]1)C1CCCCC1 | -0.1% (inactive)
Cc1cc(C)c(C(=O)CSc2nc(C)cc(=O)[nH]2)c(C)c1 | 0.6% (inactive)
CC(NC(=S)Nc1ccccc1)C(c1cccs1)N1CCOCC1 (configuration not stated) | 0.1% (inactive)
CC(C)(c1ccccc1)c1ccc(OCCN2CCCC2)cc1 | 2% (inactive)
O=[N+]([O-])c1cccc(S(=O)(=O)N2CCCCCC2)c1 | -1% (inactive)
CCN(CC)S(=O)(=O)c1ccc(N(C)CCc2ccc(OC)c(OC)c2)nc1 | -2% (inactive)
CCc1ccc(C(=O)NNC(=O)C2CCN(c3ncnc4sc(C)c(C)c34)CC2)cc1 | -0.3% (inactive)
Cc1cccc(NC(=S)Nc2ccc(Br)cc2)c1 | 96.8% (active)
COc1ccc(-c2n[nH]c3c2CN(C(=O)c2ccc(F)cc2)CC3)cc1 | 1.2% (inactive)
COc1ccc(OCC(O)CNC(=O)Nc2ccc(Cl)cc2)cc1 (configuration not stated) | 6.8% (inactive)

Compound | inhibition
Cc1cc(C(=O)OCC(=O)Nc2nnc(C(C)C)s2)c2ccccc2n1 | 22.9% (inactive)
O=C(NCc1cc(C(F)(F)F)cc(C(F)(F)F)c1)C1CC(c2cccc(F)c2)=NO1 (configuration not stated) | 2% (inactive)
CCC(C)(C)NC(=O)CN(C(=O)CCC(=O)Nc1nccs1)c1ccc2c(c1)OCO2 | 0.4% (inactive)
CCCCCOc1ccc(CSC2=NCCN2)cc1[N+](=O)[O-] | -1.4% (inactive)
O=C(CSCc1ccc(Br)cc1)Nc1ccc(S(=O)(=O)N2CCCCCC2)cc1 | 58.6% (active)
C/C(=N\Nc1ccc([N+](=O)[O-])cc1)c1ccc(-n2nncc2C(C)(C)C)cc1 | 20.4% (inactive)
C=CCNC(=O)CCCC(=O)NCC=C | 1.2% (inactive)
O=C(Nc1cccc(F)c1)NC1CCCCCCC1 | 46.7% (inactive)
COc1ccc(S(=O)(=O)N2CCOCC2)cc1NC(=O)CSc1cc(C)ccc1C | -0.5% (inactive)
O=C(CSc1nc2[nH]c(=O)[nH]c(=O)c2s1)Nc1cccc(F)c1 | -0.6% (inactive)
COc1ccc(/C=C(/CC(=O)Nc2ccc(C)cc2)c2nc3ccccc3s2)cc1 | 52.2% (active)
Fc1ccc(N2N=C(c3cccs3)CC2c2ccco2)c(F)c1 (configuration not stated) | 57.7% (active)
CCCCC(=O)N(C)c1c(CC)nc2c(OCc3ccc(Cl)cc3Cl)cccn12 | -1.5% (inactive)
O=C(NCc1ccccn1)c1cnc2sccn2c1=O | -2.8% (inactive)
CC(C(=O)Nc1ccc(O)c(C(=O)O)c1)N1C(=O)/C(=C/c2cccs2)SC1=S (configuration not stated) | -1.2% (inactive)
Cc1cc(C(=O)NC2CCN(Cc3ccccc3)CC2)n[nH]1 | -1.6% (inactive)
Cc1nc(N2CCC(C)CC2)c2c(C)c(C(=O)Nc3cc(F)ccc3C)sc2n1 | 13.5% (inactive)
CC(NCC(=O)Nc1cc(Cl)cc(Cl)c1)c1ccccc1 (configuration not stated) | 3.1% (inactive)
CCC(C)NC(=O)N[C@@H](CCSC)C(=O)O (some centres not stated) | -0.7% (inactive)
O=C(Nc1ccccc1)c1ccccc1Br | -0.9% (inactive)
CCOC(=O)N1CCC(Nc2c(NCCCN3CCN(c4ccc(OC)cc4)CC3)c(=O)c2=O)CC1 | 2.4% (inactive)
CC1(c2ccc3ccccc3c2)NC(=O)NC1=O (configuration not stated) | 0.6% (inactive)
O=C(Nc1nnc(SCc2c(Cl)cccc2Cl)s1)C1CCCO1 (configuration not stated) | -1.4% (inactive)
